# Bioassay records deposited in PubChem BioAssay by National Center for Advancing Translational Sciences (NCATS).
# aSyn yeast inh: rescues yeast growth from alpha-synuclein toxicity; 370,000 tested, 0.14% active; AID 652106; Yeast expressing alpha-synuclein, growth rescue, BacTiter-Glo, 24 h; Potency, µM (titrated, usually from 46.1 µM), without a hit: at the highest dose growth rescue (activation), hits mostly activators; further: % of control where 0% means no effect; nearly all actives have a fitted effect of over 65% in size
#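 Readout is rescue of growth in alpha-synuclein-expressing yeast, so inhibitors of toxicity appear as activators. Growth after 24 hr at 30 deg C in galactose medium is quantified by luminescence.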
# ClpP mod: qHTS Assay for Activators of ClpP. AID 651965, 2013. Potency, µM (top dose mostly 57.5 µM), inactives show top-dose activity change, negative = active. purified B. subtilis ClpP, FRET peptide cleavage, 20 min. 340,000 tested, 1.9% active; active means well fitted falling curve with a large enough effect; inconclusive means small, poorly fitted or top-dose-only effect; inactive means no such curve, though single readings can be large or run the other way; further: the source files actives as falling curves though it sought activators and does not explain the sign; nearly all actives have a fitted effect of over 65% in size
# Target sequence (P80244 whole entry, looked up): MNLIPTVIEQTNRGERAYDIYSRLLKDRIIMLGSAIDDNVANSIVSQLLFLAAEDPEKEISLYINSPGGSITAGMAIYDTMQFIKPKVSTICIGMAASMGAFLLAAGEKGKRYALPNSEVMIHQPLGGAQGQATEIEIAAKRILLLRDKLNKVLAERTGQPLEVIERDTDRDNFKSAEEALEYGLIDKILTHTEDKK
#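 FRET quenching reversal measured ClpP activation: 10 microg/mL B. subtilis ClpP at pH 8 with the FRET-FV decapeptide, read at 430 nm after 320 nm excitation. The 20-min minus 0-min signal was scaled between DMSO/no-enzyme wells and ADEP (5.8 microM final).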
# TDP-43 yeast inh: TDP-43 toxicity inhibition in yeast | Potency, µM (doses to about 46.1 µM), without a hit: top-dose growth rescue (activation), most hits filed as activators | TDP-43 expressing yeast growth rescue, BacTiter-Glo, 24 h | AID 652104 | 410,000 tested, 1.8% active; further: % of control where 0% means no effect; nearly all actives have a fitted effect of over 50% in size
#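 Galactose-induced TDP-43 yeast, OD600=0.02, compound pinned; 24 hr, 30 deg C; BacTiter-Glo luminescence for growth. Inhibitors of TDP-43 toxicity read as activators.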
# Abeta rescue: compounds reversing amyloid beta toxicity in yeast; yeast expressing A-beta42, growth rescue, OD600, 48 h; response scale: 0% DMSO, 100% iron-clioquinol control; Potency, µM (top dose mostly 46.1 µM), actives largely listed as activators; 410,000 tested, 0.063% active; further: nearly all actives have a fitted effect of over 55% in size
#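 Growth rescue measured by 600 nm absorbance after 48 h yeast culture at 30 C with compound. Values normalized between DMSO and an equimolar ferric chloride plus clioquinol control.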
# FUS yeast rescue: suppressors of FUS proteinopathy in yeast; Potency, µM (highest dose often 76.6 µM), usual class: activators; 390,000 tested, 0.24% active; AID 1347120; S. cerevisiae FUS-expressing, growth rescue, OD600, 24 h;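 further: plate controls were DMSO vehicle for no effect and reference control for full effect; nearly all actives have a fitted effect of over 55% in size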
#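 Quantitative HTS measuring growth restoration of FUS-toxic yeast. Galactose-induced cells (OD 0.005) were exposed 24hr at 30C to compounds at several concentrations, then absorbance at 600 nm was recorded.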
# Mm-Cpn inhibitor: M. maripaludis TRiC chaperonin inhibition | Potency, µM (highest dose often 76.9 µM), for inactives: top-dose activity, negative = inhibition, hits mostly inhibitors | 330,000 tested, 0.031% active | purified Mm-Cpn ATPase, ADP Transcreener TR-FRET; further: on the % scale 0 is the no-effect control and ±100 the full control effect; nearly all actives have a fitted effect of over 80% in size
#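 25 nM Mm-CPN + cpd, 10 min 37°C; + 10 uM ATP, 30 min 37°C; buffer 30 mM Tris pH 7.4, 100 mM KCl, 5 mM MgCl2, 1 mM DTT; Transcreener ADP HTRF detection 30 min RT.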
# * = called active by the depositor; i = inactive; ? = inconclusive; . = no result given; ! = a repeat was not active; [ ] = dose if it differs, or a comment. Rows were chosen to be rich in hits. Some 3.6% of all compounds tested hit in one or more screens of this group. Unless noted, the call rests on the fitted dose curve; in most records, active means well fitted curve in the direction sought with a large enough effect; inconclusive means small, poorly fitted or top-dose-only effect, or another doubt; inactive means no such curve, though single readings can be large; an effect the other way counts as inactive or inconclusive. Potency means the concentration at half of the fitted maximal effect.
SMILES,aSyn yeast inh,ClpP mod,TDP-43 yeast inh,Abeta rescue,FUS yeast rescue,Mm-Cpn inhibitor
COc1ccc(CNc2nc3ccccc3c3nc(-c4ccccc4)nn23)cc1,.,28.2µM*,-0.3%,i,i,.
Cc1ccc(S(=O)(=O)N2C=C(c3ccccc3)c3ccccc3-c3ccccc32)cc1,.,.,.,.,i,.
CCOC(=O)C1=C(C)N=c2s/c(=C\c3ccc(OCC(=O)O)c(OC)c3)c(=O)n2C1c1ccc(OC)cc1 (centres undefined),0.7%,3.2%,7.9%,i,35.5µM*,-5.7%
CCCCNC(=O)CCCn1c(=O)c2ccccc2n(Cc2cccc(Cl)c2)c1=O,.,-12.6%,25.1%,i,i,.
COc1ccc(-c2noc(=O)n2Cc2ccc(C#N)cc2)cc1,-1.8%,-18.4%,16.5%,i,i,2.2%
CNC(=O)c1sc(-c2cccnc2)nc1C,3.2%,-13.9%,20.4%,i,i,-0.4%
CCCn1c(NC(=O)c2ccc(Br)cc2)nc2ccccc21,1.8%,?,-5.6%,i,i,-0.3%
CNc1oc(-c2ccccc2F)nc1S(=O)(=O)c1ccc(C)cc1,-0.3%,10µM*,-7.7%,i,i,1.6%
Cc1ccc(Cn2c(=O)n(Cc3ccccc3Cl)c(=O)c3cccnc32)cc1,.,-4.9%,3.1%,i,i,.
Cc1ccc(C(C)C)c(OCCSc2nc(-c3cccs3)nc3cc(=O)[nH]n23)c1,.,2.7%,-20.4%,i,i,.
Cn1cc(CN(C(=O)Nc2ccccc2)C2CCCCC2)c2ccccc21,.,-27.1%,?,i,i,.
O=C1c2[nH]nc(-c3ccccc3O)c2C(c2cccc(Cl)c2)N1Cc1ccco1 (centres undefined),6.3%,-2.6%,?,i,?,2.3%
O=C(NCCO)C1CCN(C(=O)c2ccc(-c3ccccc3)cc2)CC1,-3.2%,31.6µM*,-17.0%,i,i,-1.1%
CC[C@@H]1C(c2ccc(F)cc2)=NN(c2ccc(Br)cc2)[C@H]1C(=O)N1CCOC1=O,23.2%,3.6%,14.1µM*,i,i,-20.1%
Cc1onc(C(=O)Nc2cccc(C(F)(F)F)c2)c1[N+](=O)[O-],-12.8%,-0.7%,12.6µM*,i,i,0.6%
O=S(=O)(Nc1ccc(Br)cn1)c1ccc(Cl)s1,4.7%,1.3%,11.2µM*,i,i,0.6%
COc1cc(OC)c2c(C)cc(=O)oc2c1C(CCN1CCN(c2ccccc2)CC1)c1ccc2c(c1)OCO2 (centres undefined),-12.0%,31.6µM*,-8.5%,i,i,-1.6%
Cc1ccc(CNc2ncnc3c2nc2n3CCCC2)cc1,.,-4.6%,2.5%,i,i,.
O=C(N/N=C/c1c[nH]c2ccccc12)c1sc2ccccc2c1Cl,-2.3%,-1.3%,10.8%,i,i,0.9%
Cc1cccc(N2CCN(CC(O)COCc3cccs3)CC2)c1C (centres undefined),-4.1%,22.4µM*,0.0%,i,.,0.4%
CCCC1CCC2(CCCN2CCOC(=S)Nc2ccccc2)CC1 (centres undefined),.,.,.,.,i,.
COc1cc(C)ccc1C(=O)N1CCC(Oc2cccnc2)CC1,.,.,.,.,i,.
CCCc1nc(N2CCCC2)c(C#N)c2c1CCCC2,-9.4%,31.6µM*,8.9%,i,i,-0.1%
Cc1ccccc1CN1CCC(CNc2ncnc3onc(-c4ccc(Cl)cc4)c23)CC1,-6.9%,1.5%,0.0%,i,i,.
COc1cccc(-n2cc(C(=O)Oc3ccc(F)cc3)c3ccccc3c2=O)c1,.,?,?,i,?,.
SMILES,aSyn yeast inh,ClpP mod,TDP-43 yeast inh,Abeta rescue,FUS yeast rescue,Mm-Cpn inhibitor
O=C(Cc1ccc(Cl)cc1)NNC(=S)NC(=O)c1cccs1,-27.6%,-2.6%,28.2µM*,?,i,2.8%
Cc1cccc(COC[C@H](Cc2ccccc2)N2CCN(C(=O)c3cccc(Cl)c3)CCC2=O)c1,?,0.9%,17.8µM*,i,?,.
c1ccc2c3c([nH]c2c1)-c1[nH]ncc1CC3,?,12.6µM*,?,i,i,-3.5%
COc1ccc(C2=CC(=O)C[C@H](c3ccc(Cl)cc3)C2)cn1,5.1%,-0.2%,17.8µM*,i,i,0.0%
c1coc(Cn2c(-c3ccco3)nc3ccccc32)c1,-9.6%,28.2µM*,23.9%,i,i,-0.5%
C[n+]1ccc(/C=C/c2cc[n+](C)c3ccccc23)c2ccccc21,-63.7%,-12.7%,.,.,.,.
Cc1ccc(C)c(Oc2cc(NC(=O)CCCn3nc(C)c([N+](=O)[O-])c3C)cc([N+](=O)[O-])c2)c1,13.8%,-0.7%,0.5%,i,i,1.9%
CCOC(=O)c1cc(-c2ccccc2)n(CC(=O)N(C)c2ccc(OC)cc2)c1C,.,-0.1%,16.1%,i,?,.
O=C1CCC[C@@H]2CC(Nc3ccccc3)C[C@@H]3CCN1[C@H]23 (some centres undefined),.,0.9%,.,.,.,.
O=C(Nc1ccc(F)c(Cl)c1)C1CCN(S(=O)(=O)c2ccc3[nH]c(=O)ccc3c2)CC1,-5.8%,-13.2%,17.1%,i,i,.
Cc1cccc(C)c1-n1nnnc1C1c2ccccc2C(=O)N1CCc1ccccc1F (centres undefined),7.6%,-1.1%,35.5µM*,i,i,.
COCCCNc1oc(-c2ccc(COc3ccc(Cl)cc3)o2)nc1C#N,.,31.6µM*,?,i,?,.
COc1cccc(/C=C/C(=O)c2cccc([N+](=O)[O-])c2)c1OC,-0.8%,-2.0%,11.2µM*,i,i,-21.6%
CC(C)c1nn2c(=O)cc(COC(=O)c3cccc(NC(=O)COc4ccc(F)cc4)c3)nc2s1,.,?,20.6%,i,i,.
CCCCCOc1ccc(C2C(C(C)=O)=C(C)Nc3ncnn32)cc1OC (centres undefined),-17.5%,11.2µM*,-9.3%,i,i,0.8%
Cc1ccc(Cl)cc1N1CCN(C(=O)c2cnc(N3CCOCC3)c3ccccc23)CC1,.,31.6µM*,22.4µM*,i,15.8µM*,.
COc1ccc(/C=C/c2cnccn2)cc1OC,2.6%,1.1%,.,.,.,.
CCCCCn1c(=O)[nH]c2cc(C(=O)N3CCN(c4cccc(C(F)(F)F)c4)CC3)ccc2c1=O,.,-1.0%,18.1%,i,i,.
